# Pf growth 96h = Primary qHTS for delayed death inhibitors of the malarial parasite plastid, 96 hour incubation. AID 504834, 2011. Potency, µM (doses to about 28.7 µM), for inactives: at the highest dose activity change, negative = inhibition, hits mostly inhibitors. 320,000 compounds, 6.9% hits. P. falciparum luciferase reporter growth, 96 h; further: potency means the concentration at half of the fitted maximal effect; on the % scale 0 is the no-effect control and ±100 the full control effect
#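 Plates of compound plus infected erythrocytes (2% hematocrit, 0.05% parasitemia final) incubate 96 hours, 37 C, 5% CO2. Detection reagent added; reduced luminescence from the parasites' luciferase reporter flags inhibition.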
# CHX counter = Cycloheximide Counterscreen for Small Molecule Inhibitors of Shiga Toxin | cell reporter, cycloheximide protein synthesis inhibition counterscreen | max response, % | 300,000 compounds, 12% hits | AID 2314, 2010; in the data active means max response mostly above about 13%, no sharp cut-off; inactive means mostly below about 14%; further: read at 38.3 µM for the half of the compounds with a filed dose; 0% is about no effect
# Pf growth 48h = Primary qHTS for delayed death inhibitors of the malarial parasite plastid, 48 hour incubation; P. falciparum luciferase growth in erythrocytes, 48 h; Potency, µM (doses to about 28.7 µM), inactives show at the top dose activity change, negative = inhibition, usual class: inhibitors; 310,000 compounds, 5.9% hits; further: potency means the concentration at half of the fitted maximal effect; on the % scale 0 is the no-effect control and ±100 the full control effect
#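 Luminescence readout; reporter = integrated firefly luciferase in P. falciparum. RBC culture at 2% hematocrit, 0.1% parasitemia final, 37 C/5% CO2; decreased signal taken as growth inhibition.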
# Shiga inhibitor = A qHTS for Small Molecule Inhibitors of Shiga Toxin; Vero cells, Shiga toxin protein synthesis inhibition reporter; 290,000 compounds, 9.2% hits; inhibition, % at 38.7 µM; in the data active means inhibition mostly above about 28%, no sharp cut-off; inactive means mostly below about 43%; further: 0% is about no effect
# * hit, by the source's call; ? = inconclusive; . = no result given; + = active, no number; ! = repeats disagree; [ ] = another dose, or the depositor's remark. In the library only some 21% were active in any assay of this set; here they are far more common. Unless noted, the call rests on the fitted dose curve; in most records, active means well fitted inhibition curve with a large enough effect; inconclusive means small, poorly fitted or top-dose-only effect, or another doubt; inactive means no such curve, though single readings can be large or run the other way.
SMILES,Pf growth 96h,CHX counter,Pf growth 48h,Shiga inhibitor
CC(C)OC(=O)c1ccc(N2C(=O)C3CC=CCC3C2=O)cc1 (configuration not stated),.,19.9*,14.1%,19.3
C=CCn1c(O)c(C(CC)=Nc2cccc(C(=O)O)c2)c(=O)[nH]c1=O,6.5%,76.4*,39.2%,76.2*
COc1cc(C(=S)N2CCCCC2)ccc1OCC(=O)N1CCCC1,?,2.9,4.8%,8.6
O=C(Nc1ccc2c(c1)CCC2)C1COc2ccccc2O1 (configuration not stated),?,58.2*,109.2%,40.3*
NC(=O)C1CCN(C(=O)CCC(=O)c2ccc(Br)cc2)CC1,-1.1%,7.9,5.8%,-4.1
O=C(NC1CCCCC1)c1cc(-c2cccs2)on1,?,49.5*,191.9%,117.0*
O=C(CCc1nnc2ccc(N3CCOCC3)nn12)Nc1ccc(F)cc1F,?,11.2,10.7%,-3.2
COC(=O)c1c(N)sc(C(=O)NCCc2ccccc2)c1C,0.0%,1.4,140.3%,-5.5
COc1cccc(N2CCN(c3ccc4nnc(CCC(=O)N5CCC(C)CC5)n4n3)CC2)c1,28.8%,1.7,8.28µM*,-4.5
N#C/C(C(=O)NCc1ccccc1)=C1/N=C(NC(=O)c2cccs2)c2ccccc21,-7.3%,-4.5,11.3%,-7.7
Cc1cccc(/C=N\NC(=O)c2csnn2)c1,-7.5%,74.1*,50.2%,88.5*
Cc1cc(=O)oc2c(C)c(OCC(=O)c3ccccc3)ccc12,8.3%,-3.9,35.7%,-4.4
COc1ccc(C2c3c(ncn(CCCN4CCOCC4)c3=N)Oc3ccc4ccccc4c32)cc1OC (configuration not stated),1.85µM*,-0.9,4.15µM*,9.4
COc1cc(C(=O)NCCOc2cc(C)cc(C)c2)c(Br)c(OC)c1OC,13.1µM*,-1.5,-11.4%,-13.1
CCC(C)(C)n1nnnc1C(c1ccc2ncccc2c1)N1CCN2CCCC2C1 (configuration not stated),142.1%,-3.6,10.4µM*,-5.1
O=C(N/N=C/c1c[nH]c2ccc(Br)cc12)C1CC1,21.9%,1.2,2.6%,7.7
COc1cccc(Nc2nc(N)nc(C(F)(F)F)n2)c1,55.3%,16.2,62.3%,59.1
O=S1(=O)[C@H]2C[C@@H]3C=C[C@@]2(CN1Cc1cccc(F)c1)O3,?,-1.4,-1.0%,-6.2
CCn1c(=N)n(CC(O)COc2ccc(C)cc2)c2ccccc21 (configuration not stated),13.1µM*,8.8,3.7µM*,-11.5
CCn1cnc2scc(-c3ccc(OC)cc3)c2c1=O,10.4µM*,-2.8,-1.6%,-4.8
COc1cc(SC)ccc1C(=O)Nc1cccc(C2OCCCO2)c1,321.2%,31.6*,46.9%,70.7*
COc1ccc2nc(NC(=O)CSc3nnc(N)s3)sc2c1,94.5%,4.1,80.4%,13.2
O=C(Nc1sc2c(c1C(=O)O)CCC2)c1ccc(F)cc1,20.6%,8.4,68.3%,37.4*
CCC(C(=O)c1ccc(O)cc1)c1ccccc1 (configuration not stated),53.5%,-3.9,13.1µM*,-6.3
O=c1oc(Nc2ccccc2Cl)nc2ccccc12,54.7%,23.0*,113.8%,31.1
SMILES,Pf growth 96h,CHX counter,Pf growth 48h,Shiga inhibitor
O=C(COc1ccccc1Cl)Nc1ccc(-c2nc3ccccc3s2)cc1,.,37.5*,.,31.3
CN1CCOC(c2ccccc2)c2ccccc2C1 (configuration not stated),10.4µM*,-2.3,28.7%,-12.8
COc1ccc(/C=C/C(=O)Nc2ccccc2C(F)(F)F)cc1,146.8%,24.4*,73.9%,58.9*
COc1ccc(NC(=O)CSc2nnc(NC(=O)CN3CCOCC3)s2)cc1,?,-3.0,?,4.9
CNC(=O)c1cc2c(s1)-c1ccccc1CC2,28.9%,48.8*,46.6%,99.8*
O=C(O)c1c[nH]c2cc(C(F)(F)F)ccc2c1=O,-23.8%,5.2,21.9%,-9.0
Cc1ccc(Sc2ccc(NC(=O)CCl)cc2)c(C)c1,?,-3.5,8.28µM*,-0.2
COC(=O)c1cc(S(=O)(=O)NCc2cccc(Br)c2)c[nH]1,9.28µM*,1.1,8.9%,-2.8
Cc1cc(Cl)c(S(=O)(=O)N2CCCCCC2)cc1OCC(=O)NC1CCCCC1,0.0586µM*,-0.4,.,12.8
N#CCC(=O)N/N=C\c1cc(Br)ccc1OC/C=C/c1ccccc1,2.94µM*,25.6*,-7.2%,97.7*
O=c1c(-c2ccc(O)cc2)coc2cc(O[C@@H]3O[C@H](CO)[C@@H](O)[C@H](O)[C@H]3O)cc(O)c12,.,26.9*,.,60.7*
Cc1c(Oc2ccc(C(F)(F)F)cc2[N+](=O)[O-])ccc2c3c(c(=O)oc12)CCC3,-98.2%,-8.2,?,-16.5
COc1cccc(/C=C/C(=O)OCC(=O)NCc2ccco2)c1,-3.2%,5.6,-4.9%,-6.5
CCOC(=O)c1ccc(NC(=O)NC(C)C2CCCO2)cc1 (configuration not stated),.,12.1*,3.5%,36.4
Cc1ccc2[nH]c(C(=O)O)c(NC(=O)CN3CCN(c4cccc(C)c4C)CC3)c2c1,4.65µM*,-8.2,0.0%,-6.5
O=C(CC(c1ccco1)S(=O)(=O)c1ccccc1)c1ccc(F)cc1 (configuration not stated),.,25.0*,-2.5%,38.9*
O=C1CN(C(=O)CNCc2cccc(Cl)c2)c2ccccc2N1,-7.9%,-0.7,-10.5%,-6.9
NC(=Nc1ccc(Cl)cc1)c1ccccc1,44.3%,26.3*,61.8%,40.5
Cc1ccc(N(Cc2cc3ccc(C)cc3[nH]c2=O)S(C)(=O)=O)c(C)c1,-17.4%,0.5,-18.3%,-1.4
COc1cc(OC)c(C2=Nc3ccc(Br)cc3C(c3ccccc3)N2CC(=O)NN)cc1OC (configuration not stated),?,3.7,?,-5.9
O=C(O)c1c(NC(=O)N2CCOCC2)sc2c1CCCC2,26.3%,13.4*,15.7%[0.00184 µM],28.8
Cc1ccc(NC(=O)c2ccc(Nc3ccccc3F)nc2)cc1,5.86µM*,40.2*,68.4%,14.8
Cc1ccc(Cl)cc1N1CCN(C(=O)C2CCN(S(=O)(=O)c3cnc[nH]3)CC2)CC1,2.62µM*,0.2,-6.4%,-2.5
COc1ccc(NC(=O)Nc2ccccc2SC)cc1OC,?,19.7*,87.1%,47.9*
O=C(Nc1ccc(N2CCCCCC2)cc1)c1ccc[nH]1,-73.4%,.,91.1%,.
SMILES,Pf growth 96h,CHX counter,Pf growth 48h,Shiga inhibitor
COc1ccccc1-c1noc(-c2cccnc2)n1,105.5%,29.2*,102.8%,66.7*
O=C(CC1SC(=O)N(c2ccccc2)C1=O)Nc1ccccc1 (configuration not stated),.,51.5*,43.3%,51.1*
CCOc1ccc(NC(=O)c2ccc(NC(=O)c3ccc(CN4CCOCC4)cc3)cc2)cc1,11.6%,6.0,-16.6%,31.6
CCOc1ccc(NCc2cc3c(C(C)(C)C)nn(-c4ccccc4)c3[nH]c2=O)cc1,?,9.8,.,29.6
CC(C(=O)Nc1ccccn1)(c1ccccc1)c1ccccc1,?,6.7,?,8.4
O=C(O)CC(c1ccc(F)cc1F)N1Cc2ccccc2C1=O (configuration not stated),2.1%,-6.1,?,-9.2

# Assay outcomes deposited in PubChem BioAssay by National Center for Advancing Translational Sciences (NCATS).
